For 40 compounds, Inhibition results are on record in ChEMBL document CHEMBL1157539, “Thousands of chemical starting points for antimalarial lead identification” (Nature, 2010).

For orientation: Inhibition means the relative decrease from the control value, in per cent.

One experiment deals with Plasmodium falciparum. Put plainly: GSK_TCMDC: Inhibition of Plasmodium falciparum Dd2 in whole red blood cells, using parasite LDH activity as an index of growth. Test compounds present at 2uM. It counts as functional.
`Cc1ccc(NC(=O)c2ccc3ncccc3c2)cc1OC1CCN(CCC(C)C)C1.O=C(O)C(F)(F)F` (centres undefined) showed an Inhibition of 62%.

`CCN(CC)CCNC(=O)c1ccc(NC(=O)c2ccc(-c3cc(NC(=O)CC4CCCC4)ccc3C)cc2)cc1` had an Inhibition of 95%.

The compound `Cc1cc(N/N=C/c2ccccc2[N+](=O)[O-])c2cccc(C)c2n1` had an Inhibition of 100%.

In turn, `CCN(CC)CCOc1ccc(NC(=O)c2oc3ccccc3c2C=Cc2ccccc2)cc1.O=C(O)/C=C/C(=O)O` registered an Inhibition of 54%.

The subject of the next experiment is HepG2. Put plainly: GSK_TCMDC: Percent inhibition of human HepG2 cell line. Test compounds present at 10uM. It counts as functional.
On to `Cc1ccc2cc(NCCCCCCCCON3C(N)=NC(N)=NC34CCCCC4)ccc2n1`, for which the Inhibition is recorded as 15%.

Consider `O=C(/C=C/c1ccc(Cl)c(Cl)c1)NCCCCCN1CCC(NC(=O)Nc2ccc(C(F)(F)F)cc2)C1` (centres undefined), for which the Inhibition is given as 11%.

Compound `O=C(Nc1cccc(-c2nn3ccccc3c2-c2ccnc(Nc3ccc(NCCCN4CCOCC4)c(F)c3)n2)c1)c1c(F)cccc1F` gave an Inhibition of 86%.

The compound `COc1ccc(CCNC(=O)c2ccccc2O)cc1-c1ccc(C(C)(C)C)cc1` showed an Inhibition of 25%.

`CCN(CCCN1CCCC1)c1cc(C)nc(Nc2ccc(Cl)cc2)n1.O=C(O)C(=O)O` gave an Inhibition of 5%.

As to `CS(=O)(=O)CCNc1cc(N2CCc3ncnc(Nc4ccc(OCc5cccc(F)c5)c(Cl)c4)c3C2)ncn1`, the Inhibition worked out at 0%.

Compound `NS(=O)(=O)c1ccc(CNC(=O)c2cnc3c(O)cccc3c2Nc2cccc(NC(=O)c3ccc(Cl)c(Cl)c3)c2)cc1.O=C(O)C(F)(F)F` showed an Inhibition of 56%.

Turning to `O=C(Nc1ccccc1)N(Cc1cccc(-c2ccc(CNC3CCCC3)cc2)c1)C1CCN(Cc2ccccc2)CC1.O=C(O)C(F)(F)F`, the Inhibition is 100%.

Turning to `Cc1cc(F)ccc1Oc1nc(Nc2ccc(N3CCOCC3)c(F)c2)nc2c1S(=O)(=O)CCC2.Cl`, the Inhibition was determined as 10%.

Compound `O=C(CCc1c[nH]cn1)Nc1cccc(-c2ccc(-c3nc4cc(F)ccc4[nH]3)s2)c1` came in with an Inhibition of 17%.

Compound `O=C(Nc1ccc(F)cc1F)NC1CCN(CCCCCNC(=O)C2CC2c2ccc(Cl)c(Cl)c2)CC1` (centres undefined) displayed an Inhibition of 41%.

The compound `Cc1ccccc1C(=O)NC(NC(=S)Nc1ccc([N+](=O)[O-])cc1)C(Cl)(Cl)Cl` (centres undefined) displayed an Inhibition of 0%.

The compound `CCN1CCN(c2cc(C)c3cc(NC(=O)c4cncc(Br)c4)ccc3n2)CC1` yielded an Inhibition of 3%.

Take `COc1ccc(-c2nc3c(N)nc(N)nc3nc2C(C)C)cc1`: the Inhibition is listed as 71%.

`COc1c(C2CCN(CCCCNC(=O)c3cc(-c4ccc(Cl)cc4)sc3C)CC2)ccc2c1CCCC2`: the Inhibition came to 61%.

Compound `O=C(/C=C/c1ccc(Cl)c(Cl)c1)N1CCN(C(=O)Nc2cccc(C(F)(F)F)c2)CC1` registered an Inhibition of 53%.

Regarding `O=C(O)C(F)(F)F.O=c1ccc2ccc(F)c3c2n1CC3CN1CCC(NCc2ccc(-c3cccc(Cl)c3)nc2)CC1` (centres undefined), the Inhibition was determined as 16%.

In the case of `Cc1[nH]cnc1Cc1ccc2c(c1O)c1ccccc1n2C`, the Inhibition is reported as 9%.

`COc1ccc2nccc([C@@H](O)CN3CCC(NC(=O)/C=C/c4ccc5cc(C)[nH]c5c4)CC3)c2c1` registered an Inhibition of 7%.

Compound `Cc1cc(NC2CCN(CC3CCCCC3)CC2)nc(Nc2ccccc2Cl)n1` gave an Inhibition of 28%.

As to `CC12CN3CC(C)(CN(C1)C3c1cc(Br)ccc1O)C2O` (centres undefined), the Inhibition is on record as 5%.

Compound `CC(C)c1ccc(C=CC(=O)N2CCC(CCN3CCC(c4c[nH]c5ccccc45)CC3)CC2)cc1` gave an Inhibition of 85%.

In the case of `O=C(NCc1cccs1)[C@H](Cc1ccccc1)Nc1ccnc(NCC2CCCCC2)n1.O=C(O)C(F)(F)F`, the Inhibition was 5%.

Regarding `COc1ccc(CCN(C)CCOc2ccc(NC(=O)c3cc(SC)cc4c(=O)c5ccccc5[nH]c34)cc2)cc1OC`, the Inhibition is 7%.

The compound `COc1cccc(OC(C)(C)c2nc(N[C@@H](C)c3ccccc3)c3cn[nH]c3n2)c1` had an Inhibition of 44%.

`CCCCCN1CCCN(Cc2cccc(NC(=O)c3ccc(Cl)c(Cl)c3)c2)CC1.O=C(O)C(F)(F)F` gave an Inhibition of 30%.

On to `O=C(Nc1cccc(-c2ccc(-c3nc4ccccc4[nH]3)cc2)c1)Nc1ccc2c(c1)OCO2`, for which the Inhibition turned out to be 20%.

Take `O=C(O)C(F)(F)F.Oc1ccc(CCCNc2nc(NCc3ccccc3-c3ccccc3)nc(N3CCNCC3)n2)cc1`: the Inhibition was 39%.

For the compound `FC(F)(F)c1ccc2[nH]c(-c3ccc(-c4cccc(CNCc5ccccc5)c4)cc3)nc2c1.O=C(O)C(F)(F)F`, the Inhibition worked out at 0%.

With `Cc1cccc2nc(-c3ccc(-c4ccc(CNCCNC(=O)c5ccnn5C)cc4)cc3)[nH]c12.O=C(O)C(F)(F)F`, the Inhibition was 29%.

In turn, `Cc1cc(NCCc2ccccc2)nc(N/C(=N/CC(=O)OC(C)(C)C)Nc2ccc(C(F)(F)F)cc2)n1.I` had an Inhibition of 23%.

The compound `CCCCOc1ccccc1C(=O)NCc1csc(-c2ccccc2)n1` displayed an Inhibition of 17%.

In turn, `COc1ccc2[nH]c(C(=O)Nc3cccc(-c4ccc(CN(C)C)cc4)c3)cc2c1` showed an Inhibition of 23%.

`COc1cccc(CN2CCCN(Cc3cccc(NC(=O)c4cc5ccccc5s4)c3)CC2)c1.O=C(O)C(F)(F)F`: the Inhibition was found to be 17%.

`CC(C)Sc1nc2c(c(=O)n1Cc1ccco1)C1(CCCC1)Cc1ccccc1-2` showed an Inhibition of 8%.

`Cc1nnsc1C(=O)Nc1cccc(-c2ccc(-c3nc4cccc(C)c4[nH]3)s2)c1` gave an Inhibition of 46%.

With `Cc1ccc(NC(=O)c2ccc3ncccc3c2)cc1OC1CCN(CCC(C)C)C1.O=C(O)C(F)(F)F` (centres undefined), the Inhibition stood at 5%.

With `CCN(CC)CCNC(=O)c1ccc(NC(=O)c2ccc(-c3cc(NC(=O)CC4CCCC4)ccc3C)cc2)cc1`, the Inhibition was found to be 12%.

The compound `Cc1cc(N/N=C/c2ccccc2[N+](=O)[O-])c2cccc(C)c2n1` registered an Inhibition of 0%.

In turn, `CCN(CC)CCOc1ccc(NC(=O)c2oc3ccccc3c2C=Cc2ccccc2)cc1.O=C(O)/C=C/C(=O)O` displayed an Inhibition of 51%.
